# The source made the active and inactive calls.
# What was measured:
# Albumin (Bos taurus) = Albumin (Bos taurus) (UniProt P02769); assay: bovine serum albumin binders on microarray, profiling panel, artefact control for SMM control protein annotation, biochemical, small-molecule microarray, Alexa647 label, 635/667 nm fluorescence (AID 1118); conditions: BSA-A647 binding, fluorescence 635 nm, higher = more signal;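 further: score merges 667 nm emission intensity and signal-to-noise per printed compound spot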
# [1] = small-molecule microarray binders of probe aXIP, primary screen, biochemical, NeuroSMM set, 635/667 nm fluorescence (AID 1119); conditions: higher = more signal, called active from +8 up or from −8 down;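 further: probe is the protein aXip251-270 applied at 1 µg/mL to compound-printed slides; binding of probe to printed compounds measured as 667 nm fluorescence plus signal to noise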
# [2] = small-molecule binders of probe aNOTCH3, primary screen, biochemical, small-molecule microarray, 635/667 nm fluorescence (AID 1120); conditions: higher = more signal;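 further: probe is a biotin-tagged antibody raised against NOTCH3 rather than NOTCH3 protein; score merges spot fluorescence near 667 nm with spot signal to noise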
# [3] = small-molecule binders of probe aNOTCH2, primary screen, biochemical, small-molecule microarray, 635/667 nm fluorescence (AID 1121); conditions: higher = more signal;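 further: score merges feature fluorescence read at 667 nm with its signal to noise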
# [4] = molecular target: Carbonic anhydrase 2 (Homo sapiens) (UniProt P00918); assay: CAII small-molecule binders, profiling panel, biochemical, small-molecule microarray, Alexa647-labelled CAII (AID 1122); conditions: CAII-A647 binding fluorescence, higher = more signal
# [5] = COS7 lysate on small-molecule microarray, probe aHis, 635 nm (AID 1123); conditions: COS7 cell lysate, fluorescence, higher = more signal;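 further: z-score combines 667nm fluorescence intensity with signal-to-noise per printed compound spot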
# [6] = compound binding in COS7 lysate, probe aLAP1, primary screen, cell lysate, small-molecule microarray (AID 1124); conditions: probe aLAP1, fluorescence, higher = more signal;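 further: lysate comes from COS7 cells expressing LAP1 and is applied at 0.3 µg/mL; score merges spot fluorescence near 667 nm with signal-to-noise over triplicate slides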
# Sam68 (KHDRBS1) = assay: Sam68 small-molecule binders, primary screen, biochemical, small-molecule microarray, 635 nm fluorescence (AID 1125); conditions: small-molecule microarray binding, higher = more signal;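 further: score merges 667 nm channel intensity with signal to noise over triplicate slides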
# [7] = system: Chordin-like protein 2 (CHRDL2); assay: CHRDL2 small-molecule binders, primary screen, biochemical, small-molecule microarray, 635 nm fluorescence (AID 1126); conditions: small-molecule microarray binding, fluorescence 635 nm; higher = more signal;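 further: printed compound slides probed with Chrdl2 protein at 4 µg/mL for 1 h at 4 C; score merges 667 nm emission intensity with signal to noise over three replicate slides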
# [8] = molecular target: Concanavalin-A (Canavalia ensiformis) (UniProt P02866); assay: ConA small-molecule binders, primary screen, artefact control for SMM control protein annotation, biochemical, small-molecule microarray, Alexa647 label, 635 nm (AID 1127); conditions: ConA-A647 binding fluorescence, higher = more signal;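 further: z combines 667 nm emission intensity with signal-to-noise across three replicate slides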
# Concanavalin-A (Canavalia ensiformis), sequence (P02866 whole entry, looked up): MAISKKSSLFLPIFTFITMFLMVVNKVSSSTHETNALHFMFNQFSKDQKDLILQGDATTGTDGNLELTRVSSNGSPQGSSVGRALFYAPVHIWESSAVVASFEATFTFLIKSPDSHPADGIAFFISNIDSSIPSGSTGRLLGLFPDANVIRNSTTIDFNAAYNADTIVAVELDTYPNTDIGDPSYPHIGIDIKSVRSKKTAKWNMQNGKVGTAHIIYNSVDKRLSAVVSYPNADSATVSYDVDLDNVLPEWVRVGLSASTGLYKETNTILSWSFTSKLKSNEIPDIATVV
# Albumin (Bos taurus), sequence (P02769 whole entry, looked up): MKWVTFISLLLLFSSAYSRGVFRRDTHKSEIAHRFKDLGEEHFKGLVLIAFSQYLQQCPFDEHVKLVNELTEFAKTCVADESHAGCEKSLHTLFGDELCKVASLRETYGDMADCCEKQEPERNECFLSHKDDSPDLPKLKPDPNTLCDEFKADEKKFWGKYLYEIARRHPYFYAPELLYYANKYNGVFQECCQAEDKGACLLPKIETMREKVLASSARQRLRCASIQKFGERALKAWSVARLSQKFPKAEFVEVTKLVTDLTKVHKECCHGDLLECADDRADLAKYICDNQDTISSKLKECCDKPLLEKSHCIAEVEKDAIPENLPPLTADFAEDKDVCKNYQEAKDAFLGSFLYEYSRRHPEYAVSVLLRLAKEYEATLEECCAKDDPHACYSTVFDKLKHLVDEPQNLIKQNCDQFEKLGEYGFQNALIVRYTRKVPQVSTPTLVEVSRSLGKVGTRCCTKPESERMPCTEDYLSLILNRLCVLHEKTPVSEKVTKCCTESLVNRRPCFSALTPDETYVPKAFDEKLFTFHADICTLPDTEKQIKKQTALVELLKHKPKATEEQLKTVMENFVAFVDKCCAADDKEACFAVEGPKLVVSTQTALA
Structure (SMILES),composite z-score (Albumin (Bos taurus)),composite Z-score [1],composite z-score [2],composite z-score [3],composite z-score [4],composite z-score [5],composite z-score [6],composite z-score (Sam68 (KHDRBS1)),composite z-score [7],composite z-score [8]
CCCCCN1CC=CC23O[C@@H]4/C=C\CCCOC(=O)C4[C@H]2C(=O)N(C(CO)C(C)C)[C@@H]3C1=O (stereo not given in full),1,0.586 (inactive),-0.139,-0.14,0.819,-0.168,-0.12,-0.656,-0.718,-0.574
O=C1c2ccccc2[C@@]2(Cc3ccccc3N(CCN3CCOCC3)C2=O)[C@H](c2ccc(CO)cc2)N1Cc1ccccc1,-0.425,-0.117 (inactive),-0.165,-0.115,0.739,0.733,0.235,-0.419,-0.717,0.203
COc1ccc([Si](C)(C)[C@H]2[C@H](CCO)O[C@@]3(C(=O)N(C)c4c(Br)cc(C)cc43)[C@@H]2C)cc1,-0.094,-0.303 (inactive),-0.0596,-0.0793,0.473,1,0.0847,0.953,0.344,1.07
CN1C(=O)C2C=CC(C(O)c3ccccc3)N(Nc3ccccc3)C2C1=O (stereo not given),0.761,0.131 (inactive),-0.128,-0.0543,0.78,2.45,0.119,-0.0508,-1.02,0.142
CN(C)C(=O)[C@@]1(Cc2ccccc2CN=[N+]=[N-])N=C(c2ccc(OCCCO)cc2)O[C@H]1c1ccccc1,0.722,-0.797 (inactive),0.103,0.112,0.277,2.69,0.624,1.28,-0.285,0.749
Cc1ccc(S[C@]2(C(=O)NCCN3CCOCC3)CC(=O)N(Cc3ccccc3)[C@@H]2c2ccc(CO)cc2I)cc1,0.285,0.994 (inactive),-0.165,-0.14,0.667,1.43,0.202,-0.388,-1.59,-0.112
CC1CC/C=C\[C@H]2OC34C=CCN(c5ccc(Cl)cc5)C(=O)[C@H]3N(CCO)C(=O)[C@]4(C)C2C(=O)O1 (stereo not given in full),-0.0427,-0.0662 (inactive),-0.152,-0.149,0.902,-0.507,0.627,0.409,-0.961,-0.206
CCCC=C(CCC)[C@@H](NC(=O)Oc1ccc(F)cc1)c1ccc(C(=O)OC)cc1,0.673,-0.594 (inactive),0.209,-0.0817,0.31,1.9,0.0052,1.19,-0.813,0.977
CCCN1C(=O)[C@]2(CCS(=O)(=O)c3ccccc3)N=C(c3ccc(OCCCO)cc3)O[C@@H]2c2ccccc21,0.414,-0.0745 (inactive),-0.0328,-0.0995,0.276,1.15,-0.031,1.29,0.359,0.414
[N-]=[N+]=Nc1ccccc1C[C@@]1(C(=O)NCCN2CCOCC2)N=C(c2ccc(OCCCO)cc2)O[C@@H]1c1ccccc1,0.831,0.255 (inactive),0.144,-0.221,0.468,2.87,0.872,1.3,-0.11,1.11
Cc1ccc(S[C@]2(C(=O)NCCN3CCOCC3)CC(=O)N(Cc3ccccc3Cl)[C@@H]2c2ccc(CO)cc2)cc1,0.429,-0.0407 (inactive),-0.0362,-0.133,0.686,0.776,0.0897,-0.541,-1.2,-0.199
COc1ccc([Si](C)(C)[C@@H]2[C@@H](CCO)O[C@]3(C(=O)N(Cc4ccc(N5C(=O)COc6ccccc65)cc4)c4ccccc43)[C@H]2C)cc1,0.671,-0.539 (inactive),0.305,-0.0924,0.59,1.55,0.844,1.33,0.106,1.07
COC(=O)c1c(CC[C@@H](CO)NC(=O)N2CCC[C@H]2Cn2cc(-c3ccccn3)nn2)oc(C(C)=O)c1C(=O)OC,0.453,0.294 (inactive),-0.118,-0.171,0.428,0.043,0.274,0.882,-0.394,0.419
COC(=O)[C@@]1(Cc2ccc(OC)cc2)[C@H]2c3cc(C(=O)N4CCCC4)n(Cc4ccsc4Br)c3C[C@H]2CN1C(=O)c1ccccc1,0.885,0.387 (inactive),0.527,-0.0677,0.877,2.83,0.0786,0.374,-0.91,0.496
C[C@]1(C(=O)NC2CC2)c2ccccc2C(=O)N(Cc2cc(C(F)(F)F)cc(C(F)(F)F)c2)[C@H]1c1ccc(CO)cc1,-0.0744,0.676 (inactive),0.208,-0.0712,0.412,1.28,0.283,1.32,0.39,0.835

# — PubChem BioAssay
